Data taken from PubChem BioAssay AID540333 (Southern Research Specialized Biocontainment Screening …, 2011).
Hit rate of the full screen: of about 10,000 compounds, about 320 (3.2%) were called active. No stated cut-off is given here; in the data, active means CPE inhibition mostly above about 9.1% (no sharp cut-off); inactive means mostly below about 7.2%. The list comes from a sample in which actives are over-represented; it also holds similar structures and randomly drawn compounds.

assay: antivirals protecting cells from dengue CPE – CPE readout, HTS (AID 540333); conditions: Dengue virus CPE inhibition in host cells, at 20 µM; hits give high values

SMILES	CPE inhibition
O=C(CSc1ccccc1)Nc1cc(Cl)ccc1Oc1ccccc1	3.48% (inactive)
COCCNC(=O)c1onc(CSc2cccc(OC)c2)c1C(=O)NCCOC	0.425% (inactive)
Cc1ccc(Cl)cc1NC(=O)c1ccc(NC(=O)CCC(=O)O)cc1	0.84% (inactive)
CC(C)(C)OC(=O)C[C@H]1C/C=C\C[C@@H](CC(=O)N(CCO)Cc2ccccc2)C(=O)N[C@@H](c2ccccc2)COC1=O	inactive
Cc1ccc2c([N+](=O)[O-])cccc2n1	inactive
COC(=O)N(NC(=O)C(O)(c1ccccc1)c1ccccc1)c1ccc(C)cc1	61.4% (active)
COc1ccc([C@H]2CC(=O)C=C(c3cccc(OC)c3)C2)cc1	inactive
O=C(Nc1cccc(Cl)c1)c1ccc(F)c(S(=O)(=O)NCc2cccs2)c1	11.8% (active)
C=CCC(C(=O)Oc1c(C(C)(C)C)cc(C)cc1C(C)(C)C)c1ccccc1 (stereo not given)	12.5% (active)
Cc1ccc(/C=C2\SC(=S)N(CCCC(=O)Nc3nccs3)C2=O)cc1	0.46% (inactive)
O=C(NCc1nnc(SCc2ccccc2)n1-c1ccc(F)cc1)C12CC3CC(CC(C3)C1)C2	15.9% (active)
O=C(CCC(=O)N1CCN(S(=O)(=O)c2ccc(Cl)cc2)CC1)Nc1ccc2ccccc2c1	11% (active)
COC(=O)c1ccc2nc(Nc3nc4ccc(F)cc4s3)sc2c1	1.64% (inactive)
C#CCNC(=O)C1=C[C@@H](c2ccc(C(F)(F)F)cc2)C[C@@H](OCc2ccc(CO)cc2)O1	2.77% (inactive)
Oc1c(C=C2N=c3ccccc3=N2)sc(=S)n1-c1ccccc1	1.34% (inactive)
COc1ccccc1NC(=S)N1CCN(C/C=C/c2ccccc2)CC1	0.46% (inactive)
COc1ccc(CC(=O)Nc2cc3oc4ccccc4c3cc2OC)cc1	0.095% (inactive)
COc1ccc2c(c1)-c1nc(/N=C/c3ccc(O)c(OC)c3)sc1CC2	1.8% (inactive)
O=S(=O)(NC1CCCCC1Oc1ccccc1)c1ccccc1 (stereo not given)	3.28% (inactive)
COc1ccc(CC(=O)NNc2ncnc3c2cnn3-c2ccc(C)cc2)cc1OC	2.76% (inactive)
O=C(COC(=O)/C(=C/c1cccs1)c1cccs1)NC(c1ccccc1)c1ccccc1	17.2% (active)
Cc1ccccc1NC(=O)C1CCCN1/C=C/C(=O)C(F)(F)F (stereo not given)	inactive
CCN(Cc1ccccc1)c1ccc(/C=N/N=C(N)N)cc1	inactive
CC(C)Cc1nc(Nc2ccc(S(=O)(=O)N3CCCC3)cc2)c2nnn(Cc3ccccc3)c2n1	19.9% (active)
Cc1ccc(C(C(=O)NC2CCCCC2)N(C(=O)Cc2c[nH]c3ccccc23)c2ccccc2C)o1 (stereo not given)	3.84% (inactive)

SMILES	CPE inhibition
COC(=O)c1cc(CNC(=O)c2ccc(O)c(Cl)c2)ccc1OC	0.01% (inactive)
CC(C)CNC(=S)Nc1ccc(S(N)(=O)=O)cc1	0.36% (inactive)
COc1ccc(NS(=O)(=O)c2ccc(C)c(NC(=O)NC3CCCCC3)c2)cc1	7.27% (active)
O=C(NC1CCCC1)C(NS(=O)(=O)c1ccc(Br)s1)c1ccccc1 (stereo not given)	0.805% (inactive)
CC1=CN2C(=N)/C(=C/c3ccc(Sc4ccc(C)cc4)o3)C(=O)N=C2S1	9.52% (inactive)
CCOC(=O)[C@H]1[C@H]2COc3ccccc3[C@@H]2N2C(=O)c3cc(Cl)ccc3NC(=O)[C@@]12C	4.61% (inactive)
N#CC(C#N)=Cc1ccc(-c2ccc(S(=O)(=O)N=C(N)N)cc2)o1	0.46% (inactive)
O=S(=O)(NC1CCCCC1Nc1ccc(Cl)cc1)c1ccccc1 (stereo not given)	12.2% (active)
COc1ccccc1OCCOCCOc1ccccc1Cl	inactive
Cc1ccc(NC(=O)C(OC(=O)c2ccc(F)cc2)c2ccccc2)cc1Cl (stereo not given)	1.61% (inactive)
O=C(Oc1cccc(/C=N/Nc2nc(Nc3ccccc3)nc(N3CCOCC3)n2)c1)c1ccco1	inactive
Cc1ccsc1-c1n[nH]c(=S)n1CC(C)C	inactive
Clc1ccc(-n2nnnc2CN2CCOCC2)cc1Cl	0.27% (inactive)
COc1cccc(CN(C(=O)Cc2c[nH]c3ccccc23)C(C(=O)NC2CCCCC2)c2ccc(C)o2)c1 (stereo not given)	3.12% (inactive)
Cc1cccc(NC(=S)N2CCCCCC2)c1	0.335% (inactive)
O=[N+]([O-])c1cccc(/C=N/Nc2nc(NCc3ccccc3)nc(N3CCOCC3)n2)c1	1.39% (inactive)
CCOC(=O)c1cccc(S(=O)(=O)N2CCCC2)c1	0.06% (inactive)
COc1cc(/C=C2\C(=O)N(c3ccccc3)N=C2C)ccc1Oc1ccc([N+](=O)[O-])cc1[N+](=O)[O-]	12.3% (active)
C/C(=N\NC(=O)CNc1cccc(C(F)(F)F)c1)c1cccc(Br)c1	7.08% (inactive)
Cc1cccc(CSC(Nc2ccc(F)cc2)=C(C#N)C#N)c1	0.46% (inactive)
CC1=NN(c2ccccc2)C(=O)/C1=C\c1cc(C)n(-c2ccccc2)c1C	1.6% (inactive)
CCOC(=O)c1c(C)[nH]c(C(=O)N/N=C\c2ccccc2Cl)c1C	3.76% (inactive)
CCNC(=S)N1CCN(CC(=O)Nc2ccc(Br)cc2)CC1	2.06% (inactive)
O=C(COc1ccc(Br)cc1Cl)NC1CCCCC1	0.99% (inactive)
Cc1ccccc1NC(=S)NCC(c1cccnc1)N1CCOCC1 (stereo not given)	inactive
